NPC1 prom act = qHTS Assay for NPC1 Promoter Activators. Huh7 NPC1 promoter luciferase reporter, 24 h. Potency, µM (series often up to 9.22 µM), for inactives: at the highest dose activation, hits mostly activators. 320,000 tested, 2.4% active; further: % of control where 0% means no effect; nearly all actives have a fitted effect of over 60% in size
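Luminescence read-out of NPC1 promoter-driven luciferase in stably transfected Huh7 cells; compounds delivered in DMSO and left 24 h at 37C, 5% CO2, qHTS titration format.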
Luc counter = Counterscreen for Luciferase (Kinase-Glo TM) Inhibition. Luciferin 4-monooxygenase (Photuris pensylvanica), Q27757. Kinase-Glo luciferase, ATP luminescence, 8 min. Potency, µM (doses to about 38.3 µM), without a hit: at the highest dose activity change, negative = inhibition, hits mostly inhibitors. 200,000 tested, 0.28% active; further: on the % scale 0 is the no-effect control and ±100 the full control effect; nearly all actives have a fitted effect of over 60% in size
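Recombinant Kinase-Glo luciferase, 10 uM ATP (linear range), luciferin; imidazole pH 7.2 / KCl / MgCl2 / Tween / BSA buffer; 8 min RT; luminescence.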
SMN2 splice up = qHTS Assay for Enhancers of SMN2 Splice Variant Expression; HEK293 SMN2-luciferase splicing reporter, luminescence, 30-36 h; 210,000 tested, 2.8% active; Potency, µM (titrated, usually from 46.1 µM), without a hit: top-dose activity change, positive = activation, hits mostly activators; further: % of control where 0% means no effect; nearly all actives have a fitted effect of over 55% in size
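HEK293 cells carry an SMN2 minigene-luciferase reporter in which exon 7 inclusion puts luciferase in frame. Cells were seeded at 2000 cells/well, attached for 10-12 hours, then exposed to compounds for 30-36 hours at 37C before ONE-Glo luminescence.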
FLuc modulator = qHTS profiling assay for firefly luciferase inhibitor/activator using purifed enzyme and Km concentrations of substrates (counterscreen for miR-21 project). Potency, µM (doses to about 57.5 µM), for inactives: at the top dose activity change, negative = inhibition, hits mostly inhibitors. purified FLuc, Km substrates, luminescence inhibition. AID 588342, 2011. 360,000 tested, 6.9% active;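 further: plate controls were vehicle for no effect and reference inhibitor for full effect; nearly all actives have a fitted effect of over 55% in size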
Target sequence (P08659 whole entry, looked up): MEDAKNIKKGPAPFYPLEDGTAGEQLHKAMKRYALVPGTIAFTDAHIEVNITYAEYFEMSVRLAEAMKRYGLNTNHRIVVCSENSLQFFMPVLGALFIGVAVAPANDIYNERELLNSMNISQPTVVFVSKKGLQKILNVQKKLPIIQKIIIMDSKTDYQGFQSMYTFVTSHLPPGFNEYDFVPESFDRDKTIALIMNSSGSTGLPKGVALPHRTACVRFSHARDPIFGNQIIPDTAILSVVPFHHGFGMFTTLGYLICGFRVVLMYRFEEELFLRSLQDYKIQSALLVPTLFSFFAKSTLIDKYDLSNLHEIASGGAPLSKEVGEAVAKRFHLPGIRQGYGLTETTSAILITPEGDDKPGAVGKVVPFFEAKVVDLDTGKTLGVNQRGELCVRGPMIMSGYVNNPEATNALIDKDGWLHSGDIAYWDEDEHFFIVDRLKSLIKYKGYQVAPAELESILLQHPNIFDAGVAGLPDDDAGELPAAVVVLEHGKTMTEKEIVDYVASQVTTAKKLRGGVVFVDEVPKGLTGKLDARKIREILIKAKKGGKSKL
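Biochemical qHTS of compounds, final roughly 60 µM downward over six points, against 10 nM purified firefly luciferase using Km concentrations of substrates (10 uM D-luciferin, 10 uM ATP) in Tris acetate pH 7.5 buffer; luminescence output.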
Rab9 prom act = qHTS Assay for Rab9 Promoter Activators. Huh7 Rab9 promoter-luciferase reporter, luminescence, 24 h. Potency, µM (highest dose often 9.22 µM), for the others: top-dose activation, negative = inhibition, hits mostly activators. 320,000 tested, 2.8% active. AID 485297, 2010; further: % of control where 0% means no effect; nearly all actives have a fitted effect of over 60% in size
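Luminescence read-out: Huh7 cells stably expressing Rab9-luciferase, treated 24 h with compound at 37 °C, then lysed with luciferase reagent for 10 min at ambient before reading.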
ELG1 genotox = qHTS screen for small molecules that induce genotoxicity in human embryonic kidney (HEK293T) cells expressing luciferase-tagged ELG1 | HEK293T ELG1-luciferase reporter, luminescence, 16 h | Potency, µM (doses to about 46 µM), for inactives: at the highest dose activity change, positive = activation, actives largely listed as activators | 330,000 tested, 1.3% active; further: % of control where 0% means no effect; nearly all actives have a fitted effect of over 60% in size
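DMSO vehicle served as control against compound-treated ELG1-luciferase HEK293T cells; exposure lasted 16 hr at 37 °C and 5% CO2, followed by ONE-Glo luminescence detection after 30 min.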
* marks the source's active call; other numbers are inactive results; [ ] = another dose, or the depositor's remark. Only some compounds are listed: those with a hit (about 7.3% of all), similar ones and a draw of the others. The call rests on the fitted dose curve; in most records, active means well fitted curve in the direction sought with a large enough effect; inconclusive means small, poorly fitted or top-dose-only effect, or another doubt; inactive means no such curve, though single readings can be large; an effect the other way counts as inactive or inconclusive. Potency means the concentration at half of the fitted maximal effect.

For CCCOc1ccc(C2C(=O)N(C3CCCCCC3)CC(=O)N2Cc2ccccc2OC)cc1OC (stereo unspecified) the results were FLuc modulator 7%.
CCOc1ccccc1C(=O)Nc1cccc(-c2nnc(-c3ccccc3)o2)c1 was read as NPC1 prom act -5%, Luc counter -2%, SMN2 splice up -20%, FLuc modulator inconclusive, Rab9 prom act 5% and ELG1 genotox 0%.
Screening N/C(=N\OC(=O)c1cccc2ccccc12)c1ccc(Br)cc1 returned NPC1 prom act 15%, Luc counter 1%, SMN2 splice up inconclusive, FLuc modulator inconclusive, Rab9 prom act 13% and ELG1 genotox -12%.
`C[C@]12c3[nH]c4ccc(Cl)cc4c3CCN1C(=O)[C@@H](CC(=O)NCc1ccco1)C[C@@H]2C(=O)N1CCOCC1` gave ELG1 genotox 1%.
`CCc1nnc(NC(=O)c2ccc(-c3ccccc3F)o2)s1` gave NPC1 prom act 25%, Luc counter 1%, SMN2 splice up 21%, FLuc modulator -14%, Rab9 prom act 25% and ELG1 genotox inconclusive.
Screening O=C(NCc1cccc(F)c1)c1ccc(NC(=O)c2nsc3ccccc23)cc1 returned FLuc modulator 4.8µM*.
Screening Cc1ccc(N/N=C2\CCS(=O)(=O)c3sccc32)cc1 returned NPC1 prom act 5%, Luc counter -1%, SMN2 splice up -2%, FLuc modulator 17µM*, Rab9 prom act -1% and ELG1 genotox 10%.
`Nc1nc2ccccc2n1C(=O)c1ccc(F)cc1` gave NPC1 prom act 0.5µM*, Luc counter inconclusive, FLuc modulator 1.3µM*, Rab9 prom act 0.28µM* and ELG1 genotox 1.2µM*.
Screening O=C(NCCc1ccccc1)C(=O)NCC(c1ccco1)S(=O)(=O)c1cccs1 (stereo unspecified) returned FLuc modulator 1%.
COc1ccc(C(=O)NCCc2ccccc2)cc1OC was read as NPC1 prom act inconclusive, FLuc modulator inconclusive, Rab9 prom act 4µM* and ELG1 genotox 17%.
Screening Cc1nc(SCc2ccccc2Cl)c(C#N)c(C)c1C returned SMN2 splice up -7% and FLuc modulator 0%.
Cc1cc(C(=O)N/N=C/c2ccc(C)s2)n[nH]1 was read as NPC1 prom act 4µM*, FLuc modulator inconclusive, Rab9 prom act 3.2µM* and ELG1 genotox inconclusive.
For S=C(NCc1ccccn1)Nc1ccc(Br)cc1Cl the results were NPC1 prom act 29%, Luc counter 3%, SMN2 splice up 11µM*, FLuc modulator inconclusive, Rab9 prom act 3.2µM* and ELG1 genotox inconclusive.
Screening O=C(COc1ccccc1F)N/N=C1\CCCc2ccccc21 returned NPC1 prom act inconclusive, FLuc modulator 15µM*, Rab9 prom act inconclusive and ELG1 genotox inconclusive.
Screening NC(=O)C1(NC(=O)[C@@H]2CC3(CC(c4cccc(NC(=O)[C@@H]5CCC(=O)N5)c4)=NO3)CN2C(=O)c2ccccc2)CC1 (stereo partly specified) returned NPC1 prom act 2.2µM*, Luc counter -5%, SMN2 splice up -10%, FLuc modulator -2%, Rab9 prom act 6% and ELG1 genotox 0%.
Cc1cccc(C(=O)O/N=C(\N)c2ccc(Br)cc2)c1 was read as NPC1 prom act 0.56µM*, Luc counter -8%, SMN2 splice up 28%, FLuc modulator 3µM*, Rab9 prom act 0.71µM* and ELG1 genotox 11µM*.
For COc1ccc(OC)c(S(=O)(=O)N2CCC(C(=O)N3CCCCCC3)CC2)c1 the results were NPC1 prom act 2%, FLuc modulator 2%, Rab9 prom act 0% and ELG1 genotox 5%.
Screening Cc1cccc(NC(=O)c2ccccc2Br)n1 returned NPC1 prom act 8%, Luc counter 14%, SMN2 splice up 8%, FLuc modulator inconclusive, Rab9 prom act -6% and ELG1 genotox 16%.
For C=C(C)C1Cc2c(ccc(C(=O)O)c2O)O1 (stereo unspecified) the results were Luc counter 1% and SMN2 splice up 2%.
For C/C(=N\NC(=O)c1ccc(N/N=C(\C)c2ccc(O)cc2)cc1)c1ccc(O)cc1 the results were NPC1 prom act inconclusive, FLuc modulator 4.8µM*, Rab9 prom act inconclusive and ELG1 genotox 0%.
For COc1ccccc1/C=N/NC(=O)c1cccc(NC(=O)c2ccccc2Cl)c1 the results were NPC1 prom act 1%, Luc counter 0%, SMN2 splice up 0%, FLuc modulator inconclusive, Rab9 prom act -5% and ELG1 genotox 1%.
CC(C)(C)C1CCc2onc(C(=O)Nc3cccnc3)c2C1 (stereo unspecified) was read as NPC1 prom act -7%, Luc counter -1%, SMN2 splice up -30%, FLuc modulator inconclusive, Rab9 prom act 19% and ELG1 genotox -3%.
`CCn1nc(C(=O)NCc2ccco2)c(Cl)c1Cl` gave NPC1 prom act -2%, Luc counter 0%, SMN2 splice up 6%, FLuc modulator 2%, Rab9 prom act 2% and ELG1 genotox -1%.
O=C(N/N=C/C1CC=CCC1)c1ccc(O)cc1O (stereo unspecified) was read as NPC1 prom act -1%, Luc counter -1%, SMN2 splice up 4%, FLuc modulator 19µM*, Rab9 prom act 3% and ELG1 genotox 0%.
CCC(C)NC(=O)c1ccc2c(Cl)c3c(nc2c1)CCC3 (stereo unspecified) was read as NPC1 prom act 2.8µM*, FLuc modulator 4.8µM*, Rab9 prom act 2.5µM* and ELG1 genotox inconclusive.
Cc1ccc(N2C(=O)c3ccc(N)cc3C2=O)cc1C was read as NPC1 prom act 2.5µM*, Luc counter 0%, SMN2 splice up 14%, FLuc modulator 11µM*, Rab9 prom act 4µM* and ELG1 genotox inconclusive.
Screening CC1CCc2nc(NC(=O)CCSc3ccccc3)sc2C1 (stereo unspecified) returned NPC1 prom act 1%, Luc counter -1%, SMN2 splice up 5%, FLuc modulator 3%, Rab9 prom act 2% and ELG1 genotox 12%.

Bioassay records as filed in PubChem.
